# Data: PubChem BioAssay AID463173 (ICCB-Longwood Screening Facility, Harvard Medical School, 2010)
# About 4,300 (8.3%) of roughly 52,000 compounds were called active. The sample holds actives, similar compounds and a random draw of the others, so the mix is not that of the screen. Unmarked numbers belong to inactive results. Rule as the data show it: active = survival mostly below about 52% (no sharp cut-off); inactive = mostly above about 56%.
# Test system: DeltatarO mutant
# Assay: S. aureus survival, RN4220 and DeltatarO strains – OD600, teichoic acid synthesis inhibitors, primary screen (AID 463173)
# Settings: S. aureus RN4220 wild type/DeltatarO growth, OD600, 18 h, active compounds read low, screened at 18.75 µg/mL (by protocol)
row,Structure (SMILES),survival
1,CCN(c1ccccc1)S(=O)(=O)c1nnc(NC(=O)c2ccccc2)s1,38% (active)
2,COc1ccc(-c2cc(C(F)(F)F)nc(NCc3ccc(Cl)cc3)n2)cc1,3% (active)
3,Cc1nc2nc(NC(=O)c3ccc(F)cc3)[nH]n2c(=O)c1Cc1ccccc1,101%
4,C=Cc1ccc(Cn2c(=O)cc(C)c3c(C)nn(-c4ccccc4)c32)cc1,17% (active)
5,Cc1cc(C(F)(F)F)n2nc(C)cc2n1,68%
6,COc1ccc(C2=NN(CC(=O)NCCCN(C)c3ccccc3)C(=O)CC2)cc1,116%
7,CCOc1ccccc1NC(=O)C(=O)NCCc1sc(-c2cccc(F)c2)nc1C,90%
8,CN1CCN(C(CNC(=O)C(=O)Nc2ccccc2C#N)c2ccc3c(c2)OCO3)CC1 (configuration not stated),73%
9,Cc1oc2ncn(C)c(=O)c2c1C(=O)Nc1ccccn1,102%
10,CCOc1ccc(-c2cc(NC(=O)c3ccccc3)c(C(=O)OC)s2)cc1,94%
11,O=C(CC1(c2ccc(Cl)cc2)C(=O)c2ccccc2C1=O)N1CCOCC1,79%
12,CCOc1ccc(-c2csc(/C(C#N)=C/c3ccc(Br)cc3)n2)cc1,55%
13,Cc1cc(-c2ccc(S(=O)(=O)Nc3cccc(Cl)c3C)cc2)on1,94%
14,Cc1ccc(C)c(N2C(=O)N(Cc3cccc(C(F)(F)F)c3)c3ccccc3S2(=O)=O)c1,88%
15,COc1ccc(N2CCN(c3csc4ccccc4c3=O)CC2)cc1,81%
16,O=C(Nc1cc(-c2nc3cc(Cl)ccc3o2)ccc1Cl)c1cc([N+](=O)[O-])ccc1N1CCOCC1,50%
17,COc1cc(OC)c(NC(=O)Nc2sc3nc4n(c(=O)c3c2C)CCC(C)CC4)cc1Cl (configuration not stated),85%
18,COCCn1c(C)cc(O)c(C(c2ccc(OC)cc2)N2CCN(c3ccccc3)CC2)c1=O (configuration not stated),58%
19,Cn1cc(-c2cc3n(n2)CCC(=O)N3CCCC(=O)Nc2ccccc2F)c2ccccc21,134%

row,Structure (SMILES),survival
1,Cc1nc2cc(C(=O)NCCC3=CCCCC3)ccc2n1-c1ccc(Br)cc1,60%
2,O=S(=O)(NCc1csc(-c2ccccc2)n1)c1ccccc1,70%
3,Cc1ccc2c(CC(=O)N(Cc3ccc(Cl)cc3)Cc3ccco3)coc2c1,99%
4,Fc1ccc(Nc2nc(Nc3ccc(F)cc3)nc(N3CCOCC3)n2)cc1,87%
5,Cc1ccc(C#N)c(SCC(=O)O)n1,91%
6,CCOC(=O)c1[nH]c2ccccc2c1NC(=O)c1ccccc1OCC,68%
7,COc1ccc(CNC(=O)CCc2c(C)nc3cc(-c4ccc(OC)cc4OC)nn3c2C)cc1,121%
8,CCc1ccc(CNC(=O)c2cccc(-n3cnc4cccnc43)c2C)cc1,88%
9,CCn1c(SCC(=O)NC2CCCC2)nnc1-c1ccccc1,75%
10,CCOc1ccc(Cn2c(CNS(=O)(=O)c3ccc([N+](=O)[O-])cc3)nc3cccnc32)cc1,94%
11,CCOc1ccc(S(=O)(=O)NCCc2sc3nc(-c4ccc(F)cc4)nn3c2C)cc1,67%
12,COc1ccc(C(=O)NCCn2cc(SCC(=O)Nc3cccc(C)c3)c3ccccc32)cc1,60%
13,Oc1ccc(NCc2ccc(OCc3ccccc3Cl)cc2)cc1,35% (active)
14,Cc1cc(Nc2cccc(Cl)c2)nc2ccc(NC(=O)c3cccc(N(C)C)c3)cc12,106%
15,COc1ccccc1-c1nnc(SCC(=O)OC(C)C)n1-c1ccccc1,92%
16,CCOC(=O)C1CCCN(C(=O)Cn2ncc3c4ccccc4n(C)c3c2=O)C1 (configuration not stated),121%
17,Cc1cc(C)nc(-n2nc(C)c3c2N(Cc2ccccc2C)C(=O)CC3c2ccc(Cl)cc2)n1 (configuration not stated),72%
18,Cc1ccc(NC(=O)c2oc3ccccc3c2NC(=O)c2ccccc2C)cc1,79%
19,Cc1cccc(-n2cc(-c3ccccc3)c3c(N4CCC(C)CC4)ncnc32)c1,90%

row,Structure (SMILES),survival
1,Cc1ccc2nc(N3CCN(C(=O)C4COc5ccccc5O4)CC3)sc2c1 (configuration not stated),89%
2,CCc1cccc2c(-c3ccccc3)nc(SCC(=O)Nc3ccccc3OC)nc12,109%
3,CCCN1CCN(CCCNC(=O)c2cc3c(s2)-c2ccccc2OC3)CC1,85%
4,Cc1nc(-c2ccccc2)sc1-c1ccc(SCC(=O)NCc2ccc(Cl)cc2)nn1,52%
5,CCCC12CN3CC(C)(CN(C1)C3c1ccc(CC)cc1)C2=O (configuration not stated),87%
6,COc1ccc(C(=O)Nc2ccccc2-c2nc3ccccc3s2)c(OC)c1,102%
7,O=C(COCc1cc(-c2ccco2)on1)Nc1ccc(OC(F)(F)F)cc1,92%
8,COc1cc(Cl)c(NS(=O)(=O)c2ccc3c(c2)CC(C)N3C(=O)C2CCC2)c(OC)c1 (configuration not stated),80%
9,Cc1ccc(-c2nnn3c2nc(NC2CCC(C)CC2)c2ccccc23)cc1 (configuration not stated),-4% (active)
10,Cc1ccc(C(=O)Nc2cccc(-c3nc4cccnc4s3)c2C)cc1,111%
11,Cc1cc(C)cc(Nc2nc3ccccc3nc2-n2nc(C)cc2C)c1,23% (active)
12,Cc1nc2nc(SCC(=O)NC3CCCCC3)nn2c(C)c1Cc1ccccc1Cl,25% (active)
13,CCOc1ccc(C(=O)Nc2ccc3nc(N(CC)CC)cc(C)c3c2)cc1,70%
14,Cc1ccc(-n2c(-c3cccc(C)c3)nc3c(cnn3-c3ccccc3)c2=O)cc1,19% (active)
15,Cc1ccccc1Nc1c(-c2ccc(N3CCOCC3)cc2)nc2ccccn12,41% (active)
16,Cc1[nH]n2c(=O)cc(-c3ccc(Cl)cc3)nc2c1-c1ccccc1,3% (active)
17,Cc1ccc(NC(=O)CSc2nnc(COc3ccc(Cl)cc3)o2)cc1,49%
18,CCOC(=O)c1ccc(NC(=O)c2sc3ccccc3c2Cl)cc1,67%
19,COc1ccc2nc(NC(=O)c3nc(S(=O)(=O)Cc4ccccc4F)ncc3Cl)sc2c1,61%
